Assay outcomes as filed in PubChem BioAssay.
Only a selection was taken, and hits are over-represented in it overall.
TTR transcr act: TTR transcription activators in neuroblastoma reporter cells, primary screen, cell-based, luminescence, SH-SY5Y, TTR promoter Gaussia luciferase; 100% = recombinant luciferase protein wells; activation, % at 16.7 µM; 92,000 compounds, 1.3% hits;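 active means activation above the mean of all tested compounds plus 3 SD, cut at about 9.5% in these data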;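 further: cells exposed to compounds for one day before reading; 0% = median of all test compound wells on the plate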
TTR inh HuH7: TTR promoter reporter inhibitors in hepatoma cells, counter-screen for TTR transcription activator project, cell-based, luminescence, HuH7 hepatoma; shares compounds with TTR transcr act; HuH7 TTR promoter-Gaussia luciferase reporter; inhibition, % at 16.7 µM; 1,100 compounds, 4% hits; AID 1117279, 2014;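 active means average inhibition above the solvent-only control wells' mean plus 3 SD, cut at about 15% in these data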;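 further: 0% = cells with DMSO only and 100% = cells with inhibitor control FD; inhibitors lower well luminescence so higher value means more inhibition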
TTR act confirm: TTR transcription activators, retest, confirmation, cell-based, luminescence, SH-SY5Y, triplicate | shares compounds with TTR transcr act | SHSY5Y TTR promoter Gaussia luciferase; 100% = purified Lucia enzyme wells, no cells | activation, % at 16.7 µM | 1,100 tested, under 10 active | AID 1117280, 2014;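 active means mean activation above a set limit taken from the earlier primary screen, cut at about 11% in these data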;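 further: 0% = DMSO-treated cells and 100% = recombinant Lucia luciferase without cells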
The depositor's hits bear a star.

SMILES	TTR transcr act	others
Cc1ccc(NC(=S)Nc2ccc(-c3nnc4n3CCCCC4)cc2)cc1C	0
Cc1ccc(CNC(=O)O[C@H]2CC[C@@]34CCCN3C(=O)CCC[C@H]4[C@H]2C)o1	0
N=c1c2c(ccn1CCCCc1ccccc1)Oc1ccc3ccccc3c1C2c1ccccc1 (centres undefined)	-1
CC(=O)c1cnc2nc(C)nn2c1C	1
CC(C)(C)NC(=O)[C@@H](c1cccnc1)N(C(=O)c1ccco1)c1ccc(C(C)(C)C)cc1	5
COc1ccc(CN(C(=O)Cn2nnc3ccccc32)C(C(=O)NC(C)(C)C)c2ccco2)cc1 (centres undefined)	9.9*	TTR inh HuH7=-9;TTR act confirm=0
O=C(NC1CCCCC1)c1ccc(CS(=O)Cc2ccccc2Cl)o1 (centres undefined)	1
COC(=O)[C@]12C[C@H](CC(=O)NCc3cccs3)C(=O)N(Cc3cccc4ccccc34)C1=C[C@H](C1CCCC1)O[C@@H]2C	0
COc1ccc(CNC(=O)O[C@H]2CC[C@@]34CCCN3C(=O)CCC[C@H]4[C@H]2C)cc1	-2
CCOC(=O)[C@H]1[C@H]2COc3ccc(Br)cc3[C@@H]2N2C(=O)N(c3ccc(F)cc3)C(=O)[C@@]12C	-2
COC(=O)COc1cccc(-n2cnnn2)c1	11*	TTR inh HuH7=-9;TTR act confirm=1
C[C@@H]1CN([C@H](C)CO)C(=O)c2cc(NS(=O)(=O)c3ccccc3)ccc2O[C@@H](C)CCCCO[C@@H]1CN(C)Cc1ccc(Cl)c(Cl)c1	0
COc1ccc(S(=O)(=O)N2CCCOC2CNC(=O)C(=O)NCc2ccccn2)cc1 (centres undefined)	24*	TTR inh HuH7=-10;TTR act confirm=-1
COc1cc(-c2ccccc2)nc2ccccc12	0
S=c1nc(-c2ccccc2)n(CCN2CCOCC2)c2c1CCCC2	-1
O=C(COc1ccc(F)cc1Cl)Nc1nnc(-c2ccc(F)c(F)c2)o1	-1
CCOC(=O)[C@H]1[C@H]2COc3ccc(Cl)cc3[C@@H]2N2C(=O)c3cc(Br)ccc3NC(=O)[C@@]12C	16*	TTR inh HuH7=5;TTR act confirm=0
CCOC(=O)[C@H]1[C@H]2COc3ccc(Br)cc3[C@@H]2N2C(=O)c3cc(OC)c(OC)cc3NC(=O)[C@@]12C	-2
O=C(NCCCc1ccccc1)OC1CC2CC1[C@H]1CCCCN1C2 (some centres undefined)	1
CCOC(=O)[C@]12CCCC3=C1N(CCC3)C(=O)[C@@H](CC(=O)NCc1ccccc1)C2	-1
COC(=O)c1sccc1NC(=O)CC1C(=O)NCCN1C(=O)c1ccc(N(C)C)cc1 (centres undefined)	-1
CCC(c1nnnn1Cc1ccco1)N(Cc1ccccc1OC)Cc1cc2cc(C)ccc2[nH]c1=O (centres undefined)	7
O=C(N/C(=C/c1cccnc1)C(=O)N1CCOCC1)c1ccccc1Cl	-1
O=C(Nc1ccc(OC(F)(F)F)cc1)Nc1nc2ncccn2c1-c1ccc(C(F)(F)F)cc1	1
O=C(c1ccc(Cl)cc1)N(Cc1ccccc1F)N1C(=O)CCCC1=O	-1
SMILES	TTR transcr act	others
COc1ccc(CN2CCN(Cc3cccc(Oc4ccccc4)c3)CC2)c(OC)c1OC	-2
COc1ccc2c(C#CCCO)c(-c3ccc(S(C)(=O)=O)cc3)sc2c1	-3
O=C(OCC#CCSc1nnc(-c2cccc3ccccc23)o1)c1ccc(F)cc1F	-1
CCCCN1C[C@@H]2CSCCS(=O)(=O)N2C1=O	0
O=C(OCc1cn(Cc2ccc(C(F)(F)F)cc2)nn1)N1CCCC1	-1
CCCCC(=O)N[C@H]1CC[C@@]23CCCN2C(=O)CCC[C@H]3[C@H]1C	-1
COc1cccc(C2NC(=O)NC(C)=C2C(=O)Nc2ccc(C)cc2)c1 (centres undefined)	21*	TTR inh HuH7=-11;TTR act confirm=0
COc1ccc(Nc2nc(Cl)nc(Nc3ccc(OC)cc3)n2)cc1	-2
C/C(=N/NC(=O)c1cccs1)c1cccs1	1
CCOC(=O)[C@H]1[C@H]2COc3ccccc3[C@@H]2N2C(=O)c3ccc(Cl)cc3NC(=O)[C@@]12C	0
O=C(NCc1ccc(F)cc1)c1cc(-c2ccncc2)nc2ccccc12	-3
O=C(CCCC1=NS(=O)(=O)c2ccccc2N1)N1CCN(c2ccc([N+](=O)[O-])cc2)CC1	9.7*	TTR inh HuH7=-13;TTR act confirm=-1
O=C(Nc1ccc2oc(-c3ccncc3)nc2c1)c1ccc(Br)o1	10*	TTR inh HuH7=-10;TTR act confirm=-1
COc1ccc(/C(N)=N/OC(=O)COc2ccccc2Cl)cc1	0
Cn1c(NC2=NC3(CCCC3)C3=C(CCCC3=O)N2)nc2ccccc21	5
Cc1cn([C@H]2C[C@H](O)[C@@H](CNC(=O)[C@H]3CCC(=O)N3)O2)c(=O)[nH]c1=O	2
